Experimental findings from PubChem BioAssay (EPA / NIEHS) are described below.

Calls of active or inactive are those of the source. How the source made its calls: active means hit-call score of the fitted dose curve at least 0.9, where 1 is the maximum; inactive means score below 0.9.

Common to all, as to details: mRNA level, 48 h; actives raise or lower the signal
Read-out in assay [1]: ABC Transporter (ABCC2), ABCC2 (gene 1244)
As to the kind of experiment: LTEA_HepaRG_ABCC2: Life Technologies and Expression Analysis (LTEA) Assay for ABC Transporter (ABCC2) using HepaRG (AID 2283464). In outline:
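Gene expression of ABCC2 was determined by qRT-PCR in HepaRG cells exposed 48 h to chemicals (highest 100 uM, half-log dilutions). Activity was fitted in both directions relative to 0.5% DMSO vehicle.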

Read-out in assay [2]: Broad substrate specificity ATP-binding cassette transporter ABCG2 (Homo sapiens) (UniProt Q9UNQ0)
Briefly: LTEA_HepaRG_ABCG2: Life Technologies and Expression Analysis (LTEA) Assay for ABC Transporter (ABCG2) using HepaRG (AID 2283465). In outline:
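HepaRG, 48 h exposure, 8-pt half-log series from 100 uM, 0.5% DMSO vehicle, duplicates. Readout: ABCG2 transcript by qRT-PCR (Fluidigm array), housekeeping-normalized; bidirectional curve fit relative to DMSO baseline.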

Read-out in assay [3]: Peroxisomal acyl-coenzyme A oxidase 1 (ACOX1) gene, ACOX1 (gene 51)
As to the kind of experiment: LTEA_HepaRG_ACOX1: Life Technologies and Expression Analysis (LTEA) Assay for Peroxisomal acyl-coenzyme A oxidase 1 (ACOX1) gene using HepaRG (AID 2283467). In a few lines: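 HepaRG, 48 h chemical exposure, 8-pt half-log series from 100 uM top, 0.5% DMSO vehicle, duplicates. Readout: ACOX1 mRNA by Fluidigm qRT-PCR, housekeeping-normalized; bidirectional fit vs DMSO baseline.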

Read-out in assay [4]: Alkaline Phosphatase, Placental (ALPP) gene, ALPP (gene 250)
Briefly: LTEA_HepaRG_ALPP: Life Technologies and Expression Analysis (LTEA) Assay for Alkaline Phosphatase, Placental (ALPP) gene using HepaRG (AID 2283468). In a few lines:
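Expression of ALPP was quantified by qRT-PCR against three housekeeping genes in human HepaRG cultures treated for 48 h with an eight-point concentration series up to 100 uM. Activity in either direction was fitted relative to 0.5% DMSO.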

Read-out in assay [5]: Bcl-2 (BAD) gene, BAD (gene 572)
As to the kind of experiment: LTEA_HepaRG_BAD: Life Technologies and Expression Analysis (LTEA) Assay for Bcl-2 (BAD) gene using HepaRG (AID 2283469). In a few lines:
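HepaRG, 48 h exposure, 8-pt half-log curve from 100 uM in 0.5% DMSO, duplicates. Readout: TaqMan qRT-PCR for BAD mRNA, housekeeping-normalised (ACTB/GAPDH/POLR2A); gain or loss fitted against DMSO baseline.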

Read-out in assay [6]: Bcl-2 (BAX) gene, BAX (gene 581)
As to the kind of experiment: LTEA_HepaRG_BAX: Life Technologies and Expression Analysis (LTEA) Assay for Bcl-2 (BAX) gene using HepaRG (AID 2283470). In a few lines: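 Cells were thawed, plated for 48 h, moved to serum-free induction medium and dosed for 48 h (highest concentration 100 uM, half-log steps, 0.5% DMSO). Total RNA was then analysed for BAX expression by qRT-PCR.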

Read-out in assay [7]: adenosine kinase (ADK) gene, ADK (gene 132)
Briefly: LTEA_HepaRG_ADK: Life Technologies and Expression Analysis (LTEA) Assay for adenosine kinase (ADK) gene using HepaRG (AID 2283471). In a few lines:
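ADK expression quantified by qRT-PCR, normalised to three housekeeping genes, after 48 h exposure of HepaRG cells to eight concentrations (top 100 uM, half-log steps, duplicate, 0.5% DMSO). Up- or down-regulation fitted relative to vehicle.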

Read-out in assay [8]: Alpha-fetoprotein (AFP) gene, AFP (gene 174)
Briefly: LTEA_HepaRG_AFP: Life Technologies and Expression Analysis (LTEA) Assay for Alpha-fetoprotein (AFP) gene using HepaRG (AID 2283472). In outline:
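Chemicals were tested on differentiated HepaRG cells for 48 hours at eight concentrations up to 100 uM, with 0.5% DMSO as vehicle. AFP expression was then quantified by qRT-PCR and analyzed for gain or loss relative to DMSO.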

Read-out in a further assay: BCL2L11 (gene 10018)
Briefly: LTEA_HepaRG_BCL2L11: Life Technologies and Expression Analysis (LTEA) Assay for Bcl-2 (BCL2L11) gene using HepaRG (AID 2283473). In a few lines: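 Cells were plated, cultured 48 h, switched to serum-free induction medium, then dosed in duplicate for 48 h at eight half-log concentrations up to 100 uM. Lysates underwent RNA isolation and TaqMan qRT-PCR; gain or loss versus DMSO was fitted.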

Read-out in assay [9]: Apolipoprotein A-V (APOA5) gene, APOA5 (gene 116519)
As to the kind of experiment: LTEA_HepaRG_APOA5: Life Technologies and Expression Analysis (LTEA) Assay for Apolipoprotein A-V (APOA5) gene using HepaRG (AID 2283474). In outline: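 Human liver HepaRG cells are treated 48 h with test chemicals (100 uM top, half-log dilutions, 0.5% DMSO). APOA5 mRNA induction or loss is measured by qRT-PCR relative to vehicle.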

Read-out in assay [10]: Apoptosis regulator Bcl-2 (Homo sapiens) (UniProt P10415)
Briefly: LTEA_HepaRG_BCL2: Life Technologies and Expression Analysis (LTEA) Assay for Bcl-2 gene using HepaRG (AID 2283475). In outline:
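Plated human HepaRG cells are exposed to test chemicals for 48 h across eight concentrations from 100 uM downward in half-log steps (0.5% DMSO). BCL2 expression is then measured by qRT-PCR with housekeeping normalisation and fitted bidirectionally against vehicle.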

Read-out in assay [11]: Bcl-2 (BID) gene, BID (gene 637)
As to the kind of experiment: LTEA_HepaRG_BID: Life Technologies and Expression Analysis (LTEA) Assay for Bcl-2 (BID) gene using HepaRG (AID 2283476). In a few lines: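 Cells are plated, cultured 48 h, switched to serum-free induction medium, then dosed 48 h (100 uM top, half-log steps, 0.5% DMSO). RNA is isolated and BID expression read by qRT-PCR.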

Read-out in another assay: Caspase-3 (Homo sapiens) (UniProt P42574)
Briefly: LTEA_HepaRG_CASP3: Life Technologies and Expression Analysis (LTEA) Assay for cysteine-aspartic acid protease (CASP3) using HepaRG (AID 2283477). In a few lines:
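In HepaRG liver cells dosed for 48 h at up to 100 uM (eight-point, duplicate), CASP3 expression changes are scored by qRT-PCR. Activity is fitted in both directions with 0.5% DMSO as baseline.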

Read-out in assay [12]: Cytochrome P450 (CYP1A2), CYP1A2 (gene 1544)
Briefly: LTEA_HepaRG_CYP1A2: Life Technologies and Expression Analysis (LTEA) Assay for Cytochrome P450 (CYP1A2) using HepaRG (AID 2283479). In a few lines:
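Assesses CYP1A2 mRNA in human HepaRG liver cells after 48 h chemical exposure at up to 100 uM. Values come from qRT-PCR with bidirectional curve fitting relative to DMSO.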

Read-out in assay [13]: cysteine-aspartic acid protease (CASP8), CASP8 (gene 841)
As to the kind of experiment: LTEA_HepaRG_CASP8: Life Technologies and Expression Analysis (LTEA) Assay for cysteine-aspartic acid protease (CASP8) using HepaRG (AID 2283480). In outline: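 qRT-PCR readout of CASP8 mRNA, normalized to three housekeeping genes, after 48 h chemical exposure of HepaRG cells; 8-point half-log series, top 100 uM, 0.5% DMSO vehicle. Bidirectional curve fitting against DMSO baseline.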

Read-out in assay [14]: Cytochrome P450 (CYP2B6), CYP2B6 (gene 1555)
As to the kind of experiment: LTEA_HepaRG_CYP2B6: Life Technologies and Expression Analysis (LTEA) Assay for Cytochrome P450 (CYP2B6) using HepaRG (AID 2283481). In outline: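 Using 48 h treatment of HepaRG cells in serum-free induction medium, concentrations spanned half-log steps from 100 uM in 0.5% DMSO vehicle. CYP2B6 mRNA induction or loss is scored by qRT-PCR against DMSO.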

Read-out in assay [15]: Cytochrome P450 2C19 (Homo sapiens) (UniProt P33261)
As to the kind of experiment: LTEA_HepaRG_CYP2C19: Life Technologies and Expression Analysis (LTEA) Assay for CYP2C19 using HepaRG (AID 2283482). In outline:
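Human HepaRG liver cells received test chemicals for 48 h (highest 100 uM, half-log dilutions in 0.5% DMSO). CYP2C19 mRNA induction or loss is read by multiplexed qRT-PCR and fitted in both directions versus vehicle.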

Read-out in a further assay: CYP2C8 (gene 1558)
As to the kind of experiment: LTEA_HepaRG_CYP2C8: Life Technologies and Expression Analysis (LTEA) Assay for CYP2C8 using HepaRG (AID 2283483). In outline: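 HepaRG (human liver line), 48 h chemical exposure, 8-pt half-log series from 100 uM, 0.5% DMSO vehicle. Readout: CYP2C8 transcript by qRT-PCR, housekeeping-normalized. Bidirectional fit vs DMSO baseline.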

Broadly, the AC50 is the concentration at which the activity in the assay is half-maximal.

Broad substrate specificity ATP-binding cassette transporter ABCG2 (Homo sapiens), sequence (Q9UNQ0 whole entry, looked up): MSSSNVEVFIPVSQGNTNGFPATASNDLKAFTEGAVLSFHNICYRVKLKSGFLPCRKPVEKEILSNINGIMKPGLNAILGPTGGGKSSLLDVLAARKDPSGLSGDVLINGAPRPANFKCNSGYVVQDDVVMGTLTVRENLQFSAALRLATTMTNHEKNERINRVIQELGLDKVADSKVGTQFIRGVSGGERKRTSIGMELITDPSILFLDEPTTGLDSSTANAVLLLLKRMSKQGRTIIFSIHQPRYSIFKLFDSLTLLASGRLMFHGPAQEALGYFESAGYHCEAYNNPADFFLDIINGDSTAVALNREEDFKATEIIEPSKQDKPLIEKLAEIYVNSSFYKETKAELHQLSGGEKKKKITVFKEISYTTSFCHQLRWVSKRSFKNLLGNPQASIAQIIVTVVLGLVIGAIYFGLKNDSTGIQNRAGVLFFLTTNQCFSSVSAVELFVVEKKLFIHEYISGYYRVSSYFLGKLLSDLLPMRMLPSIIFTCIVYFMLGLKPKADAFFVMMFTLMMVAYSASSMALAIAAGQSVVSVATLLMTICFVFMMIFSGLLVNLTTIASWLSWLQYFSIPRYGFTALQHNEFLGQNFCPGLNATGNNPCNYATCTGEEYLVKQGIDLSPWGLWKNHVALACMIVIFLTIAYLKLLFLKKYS
Cytochrome P450 2C19 (Homo sapiens), sequence (P33261 whole entry, looked up): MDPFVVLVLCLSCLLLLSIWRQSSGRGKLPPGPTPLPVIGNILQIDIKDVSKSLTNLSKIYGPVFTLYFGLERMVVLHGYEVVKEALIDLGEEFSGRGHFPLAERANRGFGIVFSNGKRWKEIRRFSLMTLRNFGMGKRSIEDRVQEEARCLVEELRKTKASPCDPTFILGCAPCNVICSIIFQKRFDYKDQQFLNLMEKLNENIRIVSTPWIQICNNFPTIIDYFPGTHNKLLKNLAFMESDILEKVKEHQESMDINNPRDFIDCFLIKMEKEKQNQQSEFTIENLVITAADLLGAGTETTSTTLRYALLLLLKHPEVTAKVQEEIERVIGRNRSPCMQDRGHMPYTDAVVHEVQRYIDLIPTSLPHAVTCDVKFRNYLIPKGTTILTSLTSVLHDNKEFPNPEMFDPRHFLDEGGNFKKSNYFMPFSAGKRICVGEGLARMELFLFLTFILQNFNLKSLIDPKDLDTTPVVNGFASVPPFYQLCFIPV
Caspase-3 (Homo sapiens), sequence (P42574 whole entry, looked up): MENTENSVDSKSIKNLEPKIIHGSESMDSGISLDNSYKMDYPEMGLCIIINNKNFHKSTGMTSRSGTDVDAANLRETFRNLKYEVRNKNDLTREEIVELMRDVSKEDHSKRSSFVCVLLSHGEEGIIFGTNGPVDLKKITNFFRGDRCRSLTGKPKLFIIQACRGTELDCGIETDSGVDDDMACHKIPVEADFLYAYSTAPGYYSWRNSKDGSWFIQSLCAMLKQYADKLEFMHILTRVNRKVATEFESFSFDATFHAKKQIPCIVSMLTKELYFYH
Apoptosis regulator Bcl-2 (Homo sapiens), sequence (P10415 whole entry, looked up): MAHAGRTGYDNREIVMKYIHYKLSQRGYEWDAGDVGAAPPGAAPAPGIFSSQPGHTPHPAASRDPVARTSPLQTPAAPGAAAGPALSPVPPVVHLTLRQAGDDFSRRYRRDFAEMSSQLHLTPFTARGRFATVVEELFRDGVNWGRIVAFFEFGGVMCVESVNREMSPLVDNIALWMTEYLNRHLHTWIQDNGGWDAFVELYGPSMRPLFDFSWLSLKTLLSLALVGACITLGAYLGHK

On to `CSC(=O)c1cccc2nnsc12`, for which the call in [1], in [2], in [3], in [4], in [5] and in assay [6] was inactive. Besides, the outcome (in assay [7]; in assay [8]; with BCL2L11 (gene 10018); in assay [9]; in [10]; in [11]) was inactive. Besides, the molecule was classed as inactive (with Caspase-3 (Homo sapiens); in assay [12]; in assay [13]; in assay [14]; in assay [15]).

In the case of `N[C@@H](Cc1cc(I)c(Oc2ccc(O)c(I)c2)c(I)c1)C(=O)O`, the AC50 in assay [1] was 7.94 µM (active); in assay [2], 70.5 µM (active); in [3] it was 7.94 µM (active); in assay [9], 69.9 µM (active); in assay [14], 40 µM (active); in [15], 61.6 µM (active). For the same molecule, the AC50 with CYP2C8 (gene 1558) was 46.8 µM (active). Moreover, the molecule was classed as inactive (in assay [4]; in assay [5]; in [6]; in [7]; in the assay with BCL2L11 (gene 10018); in assay [10]). In addition, the molecule was called inactive (in assay [11]; with Caspase-3 (Homo sapiens); in assay [13]).

On to `CCCCOC(=O)C(C)Oc1ccc(Oc2ccc(C(F)(F)F)cn2)cc1` (centres undefined), for which the call in assay [1], in assay [2], in [3], in [4], in assay [5] and in assay [6] was inactive. The outcome (in assay [7]; with BCL2L11 (gene 10018); in assay [9]; in [10]; in assay [11]; with Caspase-3 (Homo sapiens)) was inactive. Also, the outcome in assay [12], in [13], in assay [14] and in assay [15] was inactive.
